Screening results from PubChem.
TcdB inh – blocks C. difficile toxin B glycohydrolase activity; TcdB glycohydrolase enzymatic assay, plate reader; inhibition, % at 9.99 µM; AID 652162; P18177; 350,000 compounds, 0.24% hits; in the data active = inhibition above about 10%
Mtb UGM inh – inhibitors of M. tuberculosis UDP-galactopyranose mutase; P9WIQ1; purified UGM, fluorescence polarization probe displacement; inhibition, % at 10 µM; 320,000 compounds, 0.06% hits; AID 504406; in the data active = inhibition above about 10%, passing the limit was not always enough
Target sequence (P9WIQ1 whole entry, looked up): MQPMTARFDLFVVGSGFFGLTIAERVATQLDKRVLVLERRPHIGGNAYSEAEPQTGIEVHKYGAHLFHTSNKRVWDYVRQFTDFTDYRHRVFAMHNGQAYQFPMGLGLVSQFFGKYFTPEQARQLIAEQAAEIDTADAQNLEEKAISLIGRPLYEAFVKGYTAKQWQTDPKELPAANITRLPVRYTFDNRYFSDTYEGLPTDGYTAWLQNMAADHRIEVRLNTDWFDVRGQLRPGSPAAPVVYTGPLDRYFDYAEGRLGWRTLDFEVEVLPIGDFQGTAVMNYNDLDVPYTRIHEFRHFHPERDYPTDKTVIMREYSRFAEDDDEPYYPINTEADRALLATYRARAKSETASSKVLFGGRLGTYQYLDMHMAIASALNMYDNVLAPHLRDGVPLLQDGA
RecA intein inh – inhibitors of M. tuberculosis RecA intein splicing. P9WHJ3. cell-free RecA intein splicing, fluorescence. inhibition, % (concentration not given with the values). 290,000 compounds, 0.75% hits. AID 2221; in the data active = inhibition above about 30%;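 also: 0% = vehicle wells and 100% = reference inhibitor control wells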
FadD28 binding – M. tuberculosis FadD28 bisubstrate binding inhibition. FadD28 bisubstrate probe binding, fluorescence polarization. inhibition, % at 12.5 µM. 360,000 compounds, 0.22% hits. AID 588549; in the data active = inhibition above about 8.5%, passing the limit was not always enough
BioA inh – inhibitors of Mycobacterium tuberculosis BioA enzyme. purified M. tuberculosis BioA enzyme, plate reader. inhibition, % at 9.99 µM. 360,000 compounds, 0.096% hits. AID 602481; in the data active = inhibition above about 40%
Rv3671c protease – inhibitors of M. tuberculosis serine protease Rv3671c | P9WHR9 | inhibition, % at 5.96 µM | 320,000 compounds, 0.048% hits | AID 2606; in the data active = inhibition above about 38%;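 also: extracellular domain of Rv3671c used as enzyme; 0% = enzyme with DMSO and 100% = no enzyme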
GFP chromo cs – counter-screen GFP chromophore formation inhibition | cell-free GFP chromophore formation, fluorescence | shares compounds with RecA intein inh | 2,100 compounds, 83% hits | EC50, µM; call rule not given here
Active calls of the source: *; ? = inconclusive; · = no result shown. In the library only some 0.9% were active in any assay of this set; here they are far more common.

SMILES | TcdB inh | Mtb UGM inh | RecA intein inh | FadD28 binding | BioA inh | Rv3671c protease | GFP chromo cs
O=c1[nH]c(Nc2ccccc2Cl)cc2ccccc12 | 0 | 1 | 86* | 1 | -2 | -75 | 16*
COc1ccc(-c2ccc3c(c2)[C@@H]2[C@@H](CCN2S(=O)(=O)c2ccc(F)cc2)[C@H](CO)N3C)cc1 | -1 | · | · | · | · | · | ·
Cc1[nH]c2ccccc2c1CCNC(=O)c1ccc2c(c1[N+](=O)[O-])C(=O)c1ccccc1C2=O | · | 0 | 84* | -2 | -2 | 17 | 31*
CCS(=O)(=O)N1CCC2(CC1)CN(Cc1cccnc1)[C@@H](CO)c1c2c2ccc(OC)cc2n1C | 0 | · | · | · | · | · | ·
Cc1ccccc1Nc1cc2ccccc2c(=O)[nH]1 | · | 1 | 71* | 1 | · | -126 | ?
CC(=O)N1[C@@H]2c3ccc(-c4cncnc4)c(=O)n3C[C@@H]2[C@@H](CO)[C@@H]1C(=O)NCc1ccccc1Cl | -1 | · | · | · | 12 | · | ·
Cc1ccc(CNc2nc(C)nc3sc4c(c23)CCC4)cc1 | · | 1 | 0 | -2 | -2 | -5 | ·
CCC(=O)OCCNc1cc(SCCC(=O)OC)c2nonc2c1[N+](=O)[O-] | · | -1 | 45* | 1 | · | -6 | 26*
Cc1ccc(S(=O)(=O)N(C)C[C@H]2Oc3ncc(-c4ccccc4)cc3C(=O)N([C@H](C)CO)C[C@H]2C)cc1 | 0 | · | · | · | 0 | · | ·
Cc1ccc(-c2cc(NC(=O)CCl)n(-c3ccccc3)n2)cc1 | · | 1 | 73* | 1 | -1 | -4 | 33*
C[C@@H]1CN([C@H](C)CO)C(=O)c2cc(NC(=O)CCCCCC(=O)Nc3ccccc3N)ccc2O[C@H]1CN(C)S(C)(=O)=O | 0 | · | · | · | -1 | · | ·
COc1ccc(Br)cc1[C@H]1[C@H]2C=CC[C@@H](C)[C@@H]2C(=O)N1Cc1ccccc1 | 1 | · | 34* | -2 | 0 | · | >38
C[C@H]1CN([C@@H](C)CO)C(=O)c2cc(NC(=O)Cc3ccccc3)ccc2O[C@@H]1CN(C)Cc1ccc(C(=O)O)cc1 | 1 | · | · | · | 1 | · | ·
N#C/C(=C(/O)CSc1ccccn1)c1nc2ccccc2s1 | 1 | 3 | -3 | -4 | · | -20 | ·
CC(C)NC(=O)N(C)C[C@@H]1Oc2c(NC(=O)c3cnccn3)cccc2C(=O)N([C@H](C)CO)C[C@@H]1C | 0 | · | · | · | 0 | · | ·
CO[C@@H]1CN(C)C(=O)c2cc(NC(=O)C3CCC3)ccc2OC[C@H](C)N(Cc2nccs2)C[C@@H]1C | -2 | · | · | · | 0 | · | ·
Cc1ccc2c(c1)C(c1ccc([N+](=O)[O-])cc1)=NNC(c1ccc(Br)cc1)=N2 | · | 1 | 0 | 0 | -5 | -1 | ·
Cc1ccc(-c2ccc(C3C(C#N)=C(N)Oc4n[nH]c(C)c43)o2)cc1 (stereo not given) | · | -3 | 67* | -1 | -1 | 0 | 36*
O=C(Oc1ccc(Br)cc1)C1CC(=O)N(c2ccc(F)cc2)C1 (stereo not given) | 0 | 2 | 37* | 0 | 1 | -2 | 35*
CCCc1[nH][nH]c(=O)c1C(c1cccc(Cl)c1)C(C#N)C#N (stereo not given) | · | -5 | 52* | -8 | · | 0 | 9.4*
O=C(Nc1ccccc1)NN(C(=O)CCl)c1ccccc1 | 1 | -1 | 68* | -2 | 0 | 2 | 15*
Cc1ccc(S(=O)(=O)Oc2ccc(C(c3c(C)[nH][nH]c3=O)c3c(C)[nH][nH]c3=O)cc2)cc1 | 1 | -1 | 97* | -3 | 1 | -7 | >38
Clc1ccc(Sc2oc(/C=N/n3cnnc3)cc2Br)cc1 | · | 1 | 63* | -5 | -1 | -1 | 22*
CCCCn1c2nc3ccccc3nc2c2c(=O)n(-c3ccccc3)cnc21 | 2 | 3 | 1 | -1 | -1 | 0 | ·
C[C@H](CO)N1C[C@H](C)[C@@H](CN(C)Cc2ccc3c(c2)OCO3)Oc2ccc(NC(=O)CCC(F)(F)F)cc2CC1=O | 0 | · | · | · | 2 | · | ·
SMILES | TcdB inh | Mtb UGM inh | RecA intein inh | FadD28 binding | BioA inh | Rv3671c protease | GFP chromo cs
CNC(=O)C[C@@H]1CC[C@@H]2[C@@H](COc3ccc(NC(=O)Nc4cccc(Cl)c4)cc3C(=O)N2C)O1 | 0 | · | · | · | 9 | · | ·
O=C(N[C@@H]1CC[C@H](CCNC(=O)C2CCCC2)O[C@@H]1CO)c1ccncc1 | 0 | · | · | · | -3 | · | ·
CC(=O)NC(c1ccc(Cl)cc1)c1c(O)ccc2ccc(O)cc12 (stereo not given) | -5 | -1 | 59* | 3 | · | -5 | 12*
N#Cc1ncc(Cc2ccccc2)nc1C#N | 0 | -1 | 82* | -2 | 0 | 4 | 5*
Cc1ccc(S(=O)(=O)N2c3ccccc3OCC2c2ccccc2)cc1 (stereo not given) | · | 2 | -1 | -1 | -1 | -21 | ·
Cc1ccccc1-c1ccc(C2[C@@H]3CN(C(=O)Nc4cccc(F)c4)C[C@H]2N3)cc1 (stereo not given in full) | -1 | · | · | · | · | · | ·
CC(Oc1cc2oc(=O)c3c(c2cc1Cl)CCCC3)C(=O)NCc1ccccn1 (stereo not given) | 0 | -3 | -3 | -4 | 10 | -5 | ·
O=C1c2ccccc2C(=O)N1Cc1cccnc1 | -1 | 1 | -9 | -1 | · | 5 | ·
CC(=O)N1CCC2(CC1)C(C#N)=C(N)Oc1n[nH]c(CSc3ccc(C)cc3)c12 | · | 3 | 74* | -1 | 1 | -9 | 23*
O=C(C[C@@H]1CC[C@@H]2[C@H](COC[C@H](O)CN2CC2CCCC2)O1)NCC1CC1 | -2 | · | · | · | · | · | ·
C[C@@H]1CCCCO[C@@H](CN(C)Cc2ccc(C(=O)O)cc2)[C@H](C)CN([C@H](C)CO)C(=O)c2cc(NC(=O)NC3CCCCC3)ccc2O1 | 0 | · | · | · | -1 | · | ·
N#CC1=C(N)Oc2n[nH]c(-c3cccs3)c2C1c1cccnc1 (stereo not given) | · | 1 | 69* | -4 | -1 | -18 | >38
CO[C@H]1CN(C)C(=O)c2ccc(NC(=O)c3cc(C)on3)cc2OC[C@@H](C)N(C)C[C@H]1C | 0 | · | · | · | -2 | · | ·
COc1ccc(C2C(C#N)=C(N)Oc3n[nH]c(-c4ccccn4)c32)c(OC)c1OC (stereo not given) | · | 3 | 13 | -2 | -5 | -2 | ·
CCOc1cc(C(=S)N2CCOCC2)ccc1OS(=O)(=O)c1ccc(C)cc1 | 2 | 2 | 4 | -3 | 1 | -1 | ·
O=c1cc(-c2ccc(Cl)cc2)[nH][nH]1 | · | 0 | 94* | -3 | 0 | -153 | 1.9*
O=C(Nc1ccccc1N(C(=O)c1ccco1)S(=O)(=O)c1cccs1)c1ccco1 | · | 1 | 10 | -3 | 1 | 4 | 5.8*
O=C(NC1CCCC1)C(c1ccc(F)cc1)N(Cc1ccc(Cl)cc1)C(=O)CCl (stereo not given) | 1 | 4 | 59* | -2 | 1 | -2 | 7*
Cc1ccc(S[C@@H](CCN2CC[C@H](C)CCC2=O)c2ccccc2)cc1 | -1 | 1 | 30* | -13 | 0 | -1 | ·
O=c1cc(-c2cccc([N+](=O)[O-])c2)[nH][nH]1 | · | 2 | 96* | -1 | 0 | -77 | 11*
